# Source: the supplement of paper PMC8728848
# The sample as a whole holds a higher share of the strongest signals than the screen did.
# B1: SP16665A-bot-344-23-344 (Bacteroides ovatus) (protein)
# chain: SDNEFPDFDYQTVYFANQYGLRTIELGESEFVDNTLDNQHKMVIKAAWGGGYTNRNNVVINFKVDESLCDNLYFKDTDQPLVPMPASYYTLASDRIAIPKGQIMAGVEVQLTDDFFADEKSISENYVIPLLMTNVQGADSILQGKPVVENPVLTNAGDWSILPQNFVLYAVKYVNPWHGEYLRRGIDHATVAGTSKDIIRHEQFVENDEVVNISTKSMKDNLLTLKTKDESGKDISYTVRLSFAEDGSCTVHSGSQNVVVSGSGKFVSKGEKNSLGGKDRNAIYLDYTVNLTDNNIQLATKDTLVLRTRNVYGGKSLEVVRK
# Key:
# Test in all cases: glycan array binding signal (z-score within array); higher = stronger binding
# Details in all cases: glycan notation: IUPAC condensed, linker removed
# [1] = target: Fuc(a1-2)Gal(b1-3)GalNAc(a1-3)[Fuc(a1-2)]Gal(b1-4)GlcNAc
# In short: (§1)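 The binding signal is a Z-score computed within each array and averaged over linkers. Arrays of the same protein sequence at different concentrations or buffers were also averaged together. Data originate from 3228 arrays in the Consortium for Functional Glycomics database, kept only where the protein sequence was available.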
# [2] = target: Fuc(a1-2)Gal(b1-3)GlcNAc(b1-2)Man(a1-3)[Fuc(a1-2)Gal(b1-3)GlcNAc(b1-2)Man(a1-6)]Man(b1-4)GlcNAc(b1-4)[Fuc(a1-6)]GlcNAc
# In short: as §1
# [3] = target: Fuc(a1-2)Gal(b1-3)GlcNAc(b1-3)Gal(b1-4)Glc
# In short: as §1
# [4] = target: Fuc(a1-2)Gal(b1-3)GlcNAc(b1-3)[Gal(b1-4)GlcNAc(b1-6)]Gal(b1-4)Glc
# In short: as §1
# [5] = target: Fuc(a1-2)Gal3S(b1-4)GlcNAc
# In short: as §1
# [6] = target: Fuc(a1-2)[Gal(a1-3)]Gal(b1-3)GlcNAc(b1-2)Man(a1-3)[Fuc(a1-2)[Gal(a1-3)]Gal(b1-3)GlcNAc(b1-2)Man(a1-6)]Man(b1-4)GlcNAc(b1-4)[Fuc(a1-6)]GlcNAc
# In short: as §1
# [7] = target: Fuc(a1-2)[Gal(a1-3)]Gal(b1-4)GlcNAc(b1-3)[Fuc(a1-2)[Gal(a1-3)]Gal(b1-4)GlcNAc(b1-6)]GalNAc
# In short: as §1
# [8] = target: Fuc(a1-2)[Gal(a1-3)]Gal(b1-4)[Fuc(a1-3)]GlcNAc(b1-3)GalNAc
# In short: as §1
# [9] = target: Fuc(a1-2)[GalNAc(a1-3)]Gal
# In short: as §1
# [10] = target: Fuc(a1-2)[GalNAc(b1-3)]Gal
# In short: as §1
# [11] = target: Fuc(a1-3)[Gal(b1-4)]GlcNAc(b1-2)Man
# In short: as §1
# [12] = target: Fuc(a1-3)[Gal(b1-4)]GlcNAc(b1-3)Gal(b1-4)[Fuc(a1-3)]GlcNAc
# In short: as §1
# [13] = target: Fuc(a1-3)[Gal(b1-4)]GlcNAc(b1-3)Gal(b1-4)[Fuc(a1-3)]GlcNAc(b1-3)Gal(b1-4)[Fuc(a1-3)]GlcNAc
# In short: as §1
# [14] = target: Fuc(a1-3)[Gal(b1-4)]GlcNAc(b1-3)GalNAc
# In short: as §1
# [15] = target: Fuc(a1-4)GlcNAc
# In short: as §1
# [16] = target: Gal(a1-3)Gal(b1-3)GlcNAc
# In short: as §1
# [17] = target: Gal(a1-3)Gal(b1-4)GlcNAc(b1-2)Man(a1-3)[Gal(a1-3)Gal(b1-4)GlcNAc(b1-2)Man(a1-6)]Man(b1-4)GlcNAc(b1-4)GlcNAc
# In short: as §1
# [18] = target: Gal(a1-3)[Gal(a1-4)]Gal(b1-4)GlcNAc
# In short: as §1
# [19] = target: Gal(b1-3)GalNAc(b1-4)[Neu5Ac(a2-3)]Gal(b1-4)Glc
# In short: as §1
# [20] = target: Gal(b1-3)GlcNAc(b1-2)Man
# In short: as §1
# [21] = target: Gal(b1-3)GlcNAc(b1-2)Man(a1-3)[GlcNAc(b1-4)][Gal(b1-3)GlcNAc(b1-2)Man(a1-6)]Man(b1-4)GlcNAc(b1-4)GlcNAc
# In short: as §1
# [22] = target: Gal(b1-3)GlcNAc(b1-3)Gal(b1-3)GlcNAc
# In short: as §1
# [23] = target: Gal(b1-4)Glc
# In short: as §1
# [24] = target: Gal(b1-4)GlcNAc(b1-2)Man
# In short: as §1
# [25] = target: Gal(b1-4)GlcNAc(b1-2)[Gal(b1-4)GlcNAc(b1-4)]Man(a1-3)[Gal(b1-4)GlcNAc(b1-2)Man(a1-6)]Man(b1-4)GlcNAc(b1-4)GlcNAc
# In short: as §1
# [26] = target: Gal(b1-4)GlcNAc(b1-3)Gal(b1-4)GlcNAc
# In short: as §1
# [27] = target: Gal(b1-4)GlcNAc(b1-3)Gal(b1-4)GlcNAc(b1-3)Gal(b1-4)GlcNAc(b1-2)Man(a1-3)[Gal(b1-4)GlcNAc(b1-3)Gal(b1-4)GlcNAc(b1-3)Gal(b1-4)GlcNAc(b1-2)Man(a1-6)]Man(b1-4)GlcNAc(b1-4)[Fuc(a1-6)]GlcNAc
# In short: as §1
# [28] = target: Gal(b1-4)GlcNAc(b1-3)Gal(b1-4)GlcNAc(b1-3)[Gal(b1-4)GlcNAc(b1-3)Gal(b1-4)GlcNAc(b1-6)]GalNAc
# In short: as §1
# [29] = target: Gal3S(b1-4)[Fuc(a1-3)]GlcNAc
# In short: as §1
# [30] = target: GalNAc(a1-3)GalNAc
# In short: as §1
# [31] = target: GalNAc(a1-3)GalNAc(b1-3)Gal(a1-4)Gal(b1-4)GlcNAc
# In short: as §1
# [32] = target: GalNAc(b1-4)GlcNAc
# In short: as §1
# [33] = target: GalNAc(b1-4)GlcNAc(b1-2)Man(a1-3)[GalNAc(b1-4)GlcNAc(b1-2)Man(a1-6)]Man(b1-4)GlcNAc(b1-4)GlcNAc
# In short: as §1
# [34] = target: GalNAc(b1-4)GlcNAc6S
# In short: as §1
# [35] = target: GlcNAc(b1-2)[GlcNAc(b1-4)]Man(a1-3)[GlcNAc(b1-4)][GlcNAc(b1-2)Man(a1-6)]Man(b1-4)GlcNAc(b1-4)GlcNAc
# In short: as §1
# [36] = target: GlcNAc(b1-3)Gal(b1-4)GlcNAc(b1-6)[GlcNAc(b1-3)Gal(b1-3)]GalNAc
# In short: as §1
# [37] = target: GlcNAc(b1-3)[GlcNAc(b1-6)]Gal(b1-4)GlcNAc
# In short: as §1
# [38] = target: Man(a1-2)Man(a1-6)[Man(a1-3)]Man(a1-6)[Man(a1-2)Man(a1-2)Man(a1-3)]Man(b1-4)GlcNAc(b1-4)GlcNAc
# In short: as §1
# [39] = target: Man(a1-3)[Man(a1-6)]Man
# In short: as §1
# [40] = target: Man(a1-3)[Man(a1-6)]Man(a1-6)[Man(a1-2)Man(a1-3)]Man(b1-4)GlcNAc(b1-4)GlcNAc
# In short: as §1
# [41] = target: Man(a1-3)[Man(a1-6)]Man(a1-6)[Man(a1-3)]Man(b1-4)GlcNAc(b1-4)GlcNAc
# In short: as §1
# [42] = target: Neu5Ac(a2-3)Gal(b1-3)GalNAc
# In short: as §1
# [43] = target: Neu5Ac(a2-3)Gal(b1-3)[Fuc(a1-4)]GlcNAc(b1-3)Gal(b1-4)[Fuc(a1-3)]GlcNAc
# In short: as §1
# [44] = target: Neu5Ac(a2-3)Gal(b1-4)GlcNAc6S
# In short: as §1
# [45] = target: Neu5Ac(a2-3)Gal(b1-4)[Fuc(a1-3)]GlcNAc(b1-3)Gal
# In short: as §1
# [46] = target: Neu5Ac(a2-3)Gal(b1-4)[Fuc(a1-3)]GlcNAc(b1-3)GalNAc
# In short: as §1
# [47] = target: Neu5Ac(a2-3)[GalNAc(b1-4)]Gal(b1-4)Glc
# In short: as §1
# [48] = target: Neu5Ac(a2-6)Gal(b1-4)GlcNAc(b1-2)[Neu5Ac(a2-6)Gal(b1-4)GlcNAc(b1-6)]Man(a1-6)[Neu5Ac(a2-6)Gal(b1-4)GlcNAc(b1-2)Man(a1-3)][GlcNAc(b1-4)]Man(b1-4)GlcNAc(b1-4)GlcNAc
# In short: as §1
# [49] = target: Neu5Ac(a2-6)Gal(b1-4)GlcNAc(b1-3)Gal(b1-4)GlcNAc(b1-3)Gal(b1-4)GlcNAc(b1-2)Man(a1-3)[Neu5Ac(a2-6)Gal(b1-4)GlcNAc(b1-3)Gal(b1-4)GlcNAc(b1-3)Gal(b1-4)GlcNAc(b1-2)Man(a1-6)]GalNAc
# In short: as §1
# [50] = target: Neu5Ac(a2-8)Neu5Ac(a2-3)[GalNAc(b1-4)]Gal(b1-4)Glc
# In short: as §1
binder,measurement,setting,value
B1,glycan array binding signal (z-score),[1],-0.235
same,glycan array binding signal (z-score),[2],0.285
same,glycan array binding signal (z-score),[3],-0.208
same,glycan array binding signal (z-score),[4],-0.461
same,glycan array binding signal (z-score),[5],0.29
same,glycan array binding signal (z-score),[6],-0.333
same,glycan array binding signal (z-score),[7],8.34
same,glycan array binding signal (z-score),[8],-0.571
same,glycan array binding signal (z-score),[9],-0.372
same,glycan array binding signal (z-score),[10],-0.266
same,glycan array binding signal (z-score),[11],0.187
same,glycan array binding signal (z-score),[12],-0.237
same,glycan array binding signal (z-score),[13],0
same,glycan array binding signal (z-score),[14],-0.329
same,glycan array binding signal (z-score),[15],19.1
same,glycan array binding signal (z-score),[16],0.959
same,glycan array binding signal (z-score),[17],0.709
same,glycan array binding signal (z-score),[18],1.28
same,glycan array binding signal (z-score),[19],-0.5
same,glycan array binding signal (z-score),[20],2.76
same,glycan array binding signal (z-score),[21],-0.153
same,glycan array binding signal (z-score),[22],0.024
same,glycan array binding signal (z-score),[23],-0.451
same,glycan array binding signal (z-score),[24],1.02
same,glycan array binding signal (z-score),[25],-0.051
same,glycan array binding signal (z-score),[26],-0.125
same,glycan array binding signal (z-score),[27],2.77
same,glycan array binding signal (z-score),[28],0.116
same,glycan array binding signal (z-score),[29],-0.285
same,glycan array binding signal (z-score),[30],1.35
same,glycan array binding signal (z-score),[31],-0.21
same,glycan array binding signal (z-score),[32],1.18
same,glycan array binding signal (z-score),[33],1.54
same,glycan array binding signal (z-score),[34],-0.085
same,glycan array binding signal (z-score),[35],1.11
same,glycan array binding signal (z-score),[36],-0.227
same,glycan array binding signal (z-score),[37],-0.304
same,glycan array binding signal (z-score),[38],-0.087
same,glycan array binding signal (z-score),[39],-0.441
same,glycan array binding signal (z-score),[40],0.003
same,glycan array binding signal (z-score),[41],-0.618
same,glycan array binding signal (z-score),[42],1.94
same,glycan array binding signal (z-score),[43],0.438
same,glycan array binding signal (z-score),[44],-0.405
same,glycan array binding signal (z-score),[45],-0.135
same,glycan array binding signal (z-score),[46],1.76
same,glycan array binding signal (z-score),[47],-0.539
same,glycan array binding signal (z-score),[48],-0.263
same,glycan array binding signal (z-score),[49],-0.157
same,glycan array binding signal (z-score),[50],-0.466
